# Data: the supplement of paper PMC8728848
# Shown is part of a subset that was picked to be rich in the strongest signals.
# Experiments:
# Test in all cases: glycan array binding signal (z-score within array); higher = stronger binding
# Settings in all cases: glycan notation: IUPAC condensed, linker removed
# Gal(b1-4)GlcNAc = target: Gal(b1-4)GlcNAc
# How it was run: (§1)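 Negative Z-scores can be read as non-binding. The Z-score is calculated within each array and then averaged across arrays of one protein sequence at different concentrations or buffers and across linkers. Arrays, 3228 in all, were curated from the Consortium for Functional Glycomics database and kept only where the protein sequence was available.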
# [1] = target: Gal(b1-4)GlcNAc(b1-2)Man(a1-3)[GlcNAc(b1-4)][Gal(b1-4)GlcNAc(b1-2)Man(a1-6)]Man(b1-4)GlcNAc(b1-4)GlcNAc
# How it was run: as §1
# [2] = target: Gal(b1-4)GlcNAc(b1-3)Gal(b1-3)GalNAc
# How it was run: as §1
# Gal3S(b1-4)Glc6S = target: Gal3S(b1-4)Glc6S
# How it was run: as §1
# Gal6S(b1-4)Glc = target: Gal6S(b1-4)Glc
# How it was run: as §1
# GlcNAc(b1-3)Gal(b1-4)Glc = target: GlcNAc(b1-3)Gal(b1-4)Glc
# How it was run: as §1
# [3] = target: GlcNAc(b1-3)Gal(b1-4)GlcNAc(b1-3)Gal(b1-4)GlcNAc(b1-2)[GlcNAc(b1-3)Gal(b1-4)GlcNAc(b1-3)Gal(b1-4)GlcNAc(b1-6)]Man(a1-6)[GlcNAc(b1-3)Gal(b1-4)GlcNAc(b1-3)Gal(b1-4)GlcNAc(b1-2)Man(a1-3)]Man(b1-4)GlcNAc(b1-4)[Fuc(a1-6)]GlcNAc
# How it was run: as §1
# [4] = target: GlcNAc(b1-3)Gal(b1-4)GlcNAc(b1-3)Gal(b1-4)GlcNAc(b1-3)Gal(b1-4)GlcNAc(b1-2)[GlcNAc(b1-3)Gal(b1-4)GlcNAc(b1-3)Gal(b1-4)GlcNAc(b1-3)Gal(b1-4)GlcNAc(b1-6)]Man(a1-6)[GlcNAc(b1-3)Gal(b1-4)GlcNAc(b1-3)Gal(b1-4)GlcNAc(b1-3)Gal(b1-4)GlcNAc(b1-2)Man(a1-3)]Man(b1-4)GlcNAc(b1-4)[Fuc(a1-6)]GlcNAc
# How it was run: as §1
# [5] = target: GlcNAc(b1-3)Gal(b1-4)GlcNAc(b1-3)Gal(b1-4)GlcNAc(b1-3)Gal(b1-4)GlcNAc(b1-3)Gal(b1-4)GlcNAc(b1-2)[GlcNAc(b1-3)Gal(b1-4)GlcNAc(b1-3)Gal(b1-4)GlcNAc(b1-3)Gal(b1-4)GlcNAc(b1-3)Gal(b1-4)GlcNAc(b1-6)]Man(a1-6)[GlcNAc(b1-3)Gal(b1-4)GlcNAc(b1-3)Gal(b1-4)GlcNAc(b1-3)Gal(b1-4)GlcNAc(b1-3)Gal(b1-4)GlcNAc(b1-2)Man(a1-3)]Man(b1-4)GlcNAc(b1-4)[Fuc(a1-6)]GlcNAc
# How it was run: as §1
# GlcNAc(b1-3)GalNAc = target: GlcNAc(b1-3)GalNAc
# How it was run: as §1
# [6] = target: GlcNAc(b1-3)[GlcNAc(b1-6)]Gal(b1-4)GlcNAc
# How it was run: as §1
# [7] = target: Man(a1-2)Man(a1-3)[Man(a1-2)Man(a1-6)]Man
# How it was run: as §1
# [8] = target: Man(a1-3)[Man(a1-6)]Man(b1-4)GlcNAc(b1-4)[Fuc(a1-6)]GlcNAc
# How it was run: as §1
# [9] = target: Neu5Ac(a2-3)Gal(b1-3)GlcNAc(b1-2)Man(a1-3)[GlcNAc(b1-4)][Neu5Ac(a2-3)Gal(b1-3)GlcNAc(b1-2)Man(a1-6)]Man(b1-4)GlcNAc(b1-4)GlcNAc
# How it was run: as §1
# [10] = target: Neu5Ac(a2-3)Gal(b1-4)GlcNAc
# How it was run: as §1
# [11] = target: Neu5Ac(a2-3)Gal(b1-4)GlcNAc(b1-2)Man(a1-3)[Neu5Ac(a2-6)Gal(b1-4)GlcNAc(b1-2)Man(a1-6)]Man(b1-4)GlcNAc(b1-4)GlcNAc
# How it was run: as §1
# [12] = target: Neu5Ac(a2-3)Gal(b1-4)GlcNAc(b1-2)[Neu5Ac(a2-3)Gal(b1-4)GlcNAc(b1-4)]Man(a1-3)[GlcNAc(b1-4)][Neu5Ac(a2-3)Gal(b1-4)GlcNAc(b1-2)[Neu5Ac(a2-3)Gal(b1-4)GlcNAc(b1-6)]Man(a1-6)]Man(b1-4)GlcNAc(b1-4)GlcNAc
# How it was run: as §1
# [13] = target: Neu5Ac(a2-3)[GalNAc(b1-4)]Gal(b1-4)GlcNAc(b1-3)GalNAc
# How it was run: as §1
# [14] = target: Neu5Ac(a2-6)Gal(b1-4)GlcNAc(b1-3)Gal(b1-4)GlcNAc(b1-2)Man(a1-3)[Neu5Ac(a2-6)Gal(b1-4)GlcNAc(b1-3)Gal(b1-4)GlcNAc(b1-2)Man(a1-6)]GalNAc
# How it was run: as §1
# [15] = target: Neu5Ac(a2-6)Gal(b1-4)GlcNAc(b1-3)Gal(b1-4)GlcNAc(b1-3)Gal(b1-4)GlcNAc
# How it was run: as §1
# [16] = target: Neu5Ac(a2-6)Gal(b1-4)GlcNAc(b1-3)Gal(b1-4)GlcNAc(b1-3)Gal(b1-4)GlcNAc(b1-2)Man(a1-3)[Neu5Ac(a2-6)Gal(b1-4)GlcNAc(b1-3)Gal(b1-4)GlcNAc(b1-3)Gal(b1-4)GlcNAc(b1-2)Man(a1-6)]GalNAc
# How it was run: as §1
# [17] = target: Neu5Ac(a2-6)Gal(b1-4)GlcNAc(b1-3)Gal(b1-4)[Fuc(a1-3)]GlcNAc(b1-3)Gal(b1-4)[Fuc(a1-3)]GlcNAc
# How it was run: as §1
# [18] = target: Neu5Ac(a2-6)Gal(b1-4)GlcNAc(b1-6)[Gal(b1-3)GlcNAc(b1-3)]Gal(b1-4)Glc
# How it was run: as §1
# [19] = target: Neu5Ac(a2-6)GlcNAc(b1-4)GlcNAc(b1-4)GlcNAc
# How it was run: as §1
# [20] = target: Neu5Ac(a2-8)Neu5Ac(a2-3)Gal(b1-3)GalNAc(b1-4)[Neu5Ac(a2-8)Neu5Ac(a2-3)]Gal(b1-4)Glc
# How it was run: as §1
# [21] = target: Neu5Ac9Ac(a2-6)Gal(b1-4)GlcNAc
# How it was run: as §1
binder,measurement,setting,value
Epa8 (Candida glabrata) (protein) MGSSHHHHHHSSGLVPRGSHMASSRALSDYPLGCSPLLGTKLTPGLSMELYEYPLDNHGIGPHCWDPAYLNPEYPRTGFESHKLIGTAQNVMSLNFEHRTQDCHVEFSNLPASFNFPDQITLTNFTMLLYGYFKPKESGRYRFHMEADDLLLMNLGAGNAFDCCAHEATRNNLGDYIAYDIWAGTRKDVEVFLEKEVFYPLRLFFNNRDGRAALDFSYYLNGATEPGTDIPELLFSLPDGESCPAYI,glycan array binding signal (z-score),Gal(b1-4)GlcNAc,-0.292
same,glycan array binding signal (z-score),[1],-1.47
same,glycan array binding signal (z-score),[2],-1.06
same,glycan array binding signal (z-score),Gal3S(b1-4)Glc6S,0.684
same,glycan array binding signal (z-score),Gal6S(b1-4)Glc,0.199
same,glycan array binding signal (z-score),GlcNAc(b1-3)Gal(b1-4)Glc,-0.331
same,glycan array binding signal (z-score),[3],3.86
same,glycan array binding signal (z-score),[4],3
same,glycan array binding signal (z-score),[5],2.23
same,glycan array binding signal (z-score),GlcNAc(b1-3)GalNAc,-0.661
same,glycan array binding signal (z-score),[6],0.492
same,glycan array binding signal (z-score),[7],-0.246
same,glycan array binding signal (z-score),[8],2.33
same,glycan array binding signal (z-score),[9],1.49
same,glycan array binding signal (z-score),[10],-0.315
same,glycan array binding signal (z-score),[11],0.195
same,glycan array binding signal (z-score),[12],-0.346
same,glycan array binding signal (z-score),[13],0.105
same,glycan array binding signal (z-score),[14],2.31
same,glycan array binding signal (z-score),[15],-0.084
same,glycan array binding signal (z-score),[16],3.31
same,glycan array binding signal (z-score),[17],-0.491
same,glycan array binding signal (z-score),[18],-0.638
same,glycan array binding signal (z-score),[19],-0.271
same,glycan array binding signal (z-score),[20],0.256
same,glycan array binding signal (z-score),[21],-0.4
